This is an account of results in PubChem BioAssay AID651965 (National Center for Advancing Translational Sciences (NCATS), 2013).

The structures appear in SMILES notation. Hit rate of the full screen: of about 340,000 compounds, about 6,400 (1.9%) were called active. Where a call stands in place of a potency, no number is given. Inconclusive results (about 4%) are left out. Calls follow the shape of the dose curve; as a rule, active = well fitted falling curve with a large enough effect; inconclusive = small, poorly fitted or top-dose-only effect; inactive = no such curve, though single readings can be large or run the other way. For the sample, actives were picked, then their nearest neighbours and some compounds at random.
Potency is read from the fitted curve at half-maximal effect.

The target in this experiment is ATP-dependent Clp protease proteolytic subunit (Bacillus subtilis (strain 168)) (UniProt P80244). Nature of the experiment: qHTS Assay for Activators of ClpP. Also: the source files actives as falling curves though it sought activators and does not explain the sign; nearly all actives have a fitted effect of over 65% in size. Particulars: purified B. subtilis ClpP, FRET peptide cleavage, 20 min; series mostly up to 57.5 µM. In a few lines:
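Purified B. subtilis ClpP, 10 microg/mL final in Tris/HCl pH8 with KCl, BSA, glycerol and Tween-20, cleaved an Abz/nitrotyrosine-quenched decapeptide. Fluorescence (ex 320, em 430) was read at 0 and 20 min at room temperature. Delta was normalized to 5.8 microM ADEP and DMSO/no-enzyme controls.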
In general terms: qHTS replaces the single test concentration by a dilution series.
As to `Cc1ccc2oc(=O)ccc2c1`, the Potency entry is “inactive”.
As for `CCOC(=O)c1ccc(-n2c(CCC(=O)O)ccc2-c2ccccc2)cc1`, the entry is “inactive”.
Then `COCCNC(=S)N1CCC(NC(=O)C23CC4CC(CC(C4)C2)C3)CC1`, with 28.2 µM (active).
As for `CN1CCN(S(=O)(=O)c2ccc(N3CCN(c4ccccc4O)CC3)c([N+](=O)[O-])c2)CC1`, the entry is “inactive”.
As to `COc1ccc(-c2nc(SCC(=O)N3CCOCC3)n[nH]2)cc1`, the Potency was 15.8 µM (active).
Then `COc1ccc(C(c2nnnn2C2CCCC2)N2CCN(C/C=C/c3ccccc3)CC2)cc1` (centres undefined), with “inactive”; and `COc1ccc(Cn2c(C)c(C)c(C#N)c2NC(=O)Nc2ccc(F)cc2)cc1`, with “inactive”; and `CCCCc1c(-c2ccc(Cl)cc2)ncn1CCc1ccccc1OC`, with “inactive”.
Then `CC1(c2cccc([N+](=O)[O-])c2)CC(C)(C)N(C(=O)c2ccccc2)c2ccccc21` (centres undefined), with “inactive”; and `Cc1ccc2c(c1)c1ncnc(N3CCc4ccccc4C3)c1n2C`, with 31.6 µM (active); and `Nc1ncnc2nnsc12`, with “inactive”.
As for `CCOC(=O)C1CCCN(C(=O)c2cccc3ccccc23)CC1` (centres undefined), the Potency entry is “inactive”.
As for `CCOC(=O)CC(=O)CSc1nc(-c2ccccc2)cc(-c2ccc(Cl)cc2)c1C#N`, the entry is “inactive”; as for `Cc1cccc(N(CC(=O)Nc2ccc(-c3nc4ccc(C)cc4s3)cc2)S(C)(=O)=O)c1`, 15.8 µM (active); as for `C[C@@H]1CN([C@H](C)CO)C(=O)c2cc(-c3ccc(F)cc3)cnc2O[C@H]1CN(C)C(=O)c1ccc(F)cc1`, “inactive”.
As for `COc1ccc2nc(C)cc(Nc3cccc(C(=O)O)c3)c2c1`, the entry is “inactive”.
Then `O=C(C1CC(=O)N(c2ccc(Br)cc2)C1)N1CCCC1` (centres undefined), with “inactive”.
Turning to `Cn1c(=O)c2c(n3c4ccccc4nc13)NC(=O)CC2c1cccc(Cl)c1` (centres undefined), the Potency entry is “inactive”.
Regarding `Clc1ccc(-c2cccc3nccn23)cc1`, the Potency entry is “inactive”.
`O=C(NC(c1ccc(-c2ccccc2)cc1)c1cnccn1)C1CCN(CCOc2ccc(Cl)cc2Cl)CC1` (centres undefined): the Potency result was “inactive”.
`CCOc1cc(-c2cc(-c3ccc(OC)cc3)nc(N)c2C#N)ccc1O`: the Potency entry is “inactive”.
Regarding `c1ccc(-c2ccnc3nc(-n4cccc4)nn23)cc1`, the Potency was 1.78 µM (active).
For `C[C@@H]1CN([C@@H](C)CO)C(=O)CCCn2nncc2CO[C@H]1CN(C)C(=O)Nc1ccc(C(F)(F)F)cc1`, the Potency result is “inactive”.
For `Cc1nc(N2CCOCC2)nc2c1CCCC2`, the Potency was 28.2 µM (active).
Then `OC(c1nnc(-c2ccccc2)o1)c1cccs1` (centres undefined), with “inactive”.
Then `CN1OC[C@@H]2CN(C(=O)c3ccc(-c4ccccc4)cc3)[C@H](c3ccc(-c4cccc(F)c4)cc3)C[C@@H]21`, with “inactive”; and `COc1cccc(S(=O)(=O)NCc2ccc(C(=O)NCc3ccccn3)cc2)c1`, with “inactive”.
Then `COC(=O)c1ccc2nc(C3CCCCC3)c(Cc3cccc(F)c3)n2c1`, with “inactive”; and `CS(=O)(=O)c1ccc(Cl)c(NC(=O)COC(=O)c2ncc(Cl)c(Cl)c2Cl)c1`, with 14.1 µM (active).
As for `CN(C)C1=C2C=CC=CC2/C(=C2/C=Cc3ccccc32)C=C1` (centres undefined), the Potency entry was “inactive”.
Take `COC(=O)Cn1c(=NC(=O)c2cc(OC)c(OC)c(OC)c2)sc2cc(OC)ccc21`: the Potency is 2.82 µM (active).
As for `O=C(Nc1ccc(-c2nnc(-c3ccccc3)o2)cc1)C1CCCO1` (centres undefined), the figure is 12.6 µM (active).
As for `CCOC(=O)[C@]12CCCC=C1N(Cc1cccc3ccccc13)C(=O)[C@H](CC(=O)NCC13CC4CC(CC(C4)C1)C3)C2`, the entry is “inactive”; as for `Cc1nn(-c2ccccc2)c2c1C(c1ccc(F)cc1)C(C#N)=C(N)O2` (centres undefined), “inactive”; as for `COc1ccc2oc(=O)c(C(=O)N3CCCc4ccccc43)cc2c1`, “inactive”.
As for `O=C(Cn1c(-c2ccccn2)nc2ccccc21)NCCN1CCOCC1`, the figure is 28.2 µM (active); as for `CCCC(=O)Nc1cc2nn(-c3ccccc3)nc2cc1C`, “inactive”.
As to `CCCS(=O)(=O)NC(=O)C1(C)CCCN(C(=O)c2ccnc(Cl)c2)C1` (centres undefined), the Potency entry was “inactive”.
As to `Cc1ccc(F)c(S(=O)(=O)NC(=O)C2(C)CCN2C(=O)c2ccco2)c1` (centres undefined), the Potency entry was “inactive”.
Then `O=C(Nc1cccc(C(=O)O)c1)/C(=C\c1ccccc1)NC(=O)c1ccc(Br)o1`, with “inactive”; and `CC1(C)CC(=O)c2cc(C(=O)NCc3ccccc3)c(=O)[nH]c2C1`, with “inactive”; and `CC1=C(C(=O)N(C(C)C)C(C)C)CC(CC(=O)NCC2CCCCC2)C(=O)N1Cc1ccccc1` (centres undefined), with “inactive”.
On to `CCCNC(=O)C1(C)CCCN(C(=O)c2cccc(OC(C)=O)c2C)C1` (centres undefined), for which the Potency entry is “inactive”.
As for `COc1ccc([C@H]2CC(=O)C[C@@H](CCn3cc(CC4CCCC4)nn3)O2)cc1`, the entry is “inactive”; as for `Nc1ccc2nn(-c3ccc(Cl)cc3)nc2c1`, “inactive”.
Take `Cc1ccc(-c2cnc(NC(=O)CCC(=O)N(C)Cc3ccccc3)n2C)cc1`: the Potency entry is “inactive”.
Then `O=C(c1cnn2c1NC(=C1CC1)C=C2C(F)F)N1CCc2ccccc2C1`, with “inactive”.
Then `Nc1ccc(/C=C/c2ccnc3ccccc23)c([N+](=O)[O-])c1`, with “inactive”.
As for `c1ccc2[nH]c(-c3nc4ccccc4[nH]3)nc2c1`, the figure is 7.08 µM (active).
Consider `Cc1ccc(S(=O)(=O)N[C@H]2CCC[C@@H]2O)cc1`, for which the Potency entry was “inactive”.
Then `CCCCOCCCNC(=O)C[C@@H]1C[C@@]2(C(=O)OCC)CCCC=C2N(CCC2=CCCCC2)C1=O`, with “inactive”; and `CCc1nc2ccc(C(=O)N(C)Cc3ccco3)cn2c1N(C)C(=O)Cc1ccccc1`, with “inactive”.
As for `COc1cccc(-c2nc3nc(C)cc(C)n3c2NC2CCCCC2)c1`, the entry is “inactive”; as for `COc1cc(N)c(Cl)cc1C(=O)OCC(=O)c1ccc2c(c1)NC(=O)CO2`, 14.1 µM (active); as for `O=C(Nc1cccc(NC(=O)N2CCN(c3ccccc3)CC2)c1)N1CCN(c2ccccc2)CC1`, “inactive”.
Then `O=C1NCC(c2ccccc2)(c2ccccc2)C(=O)N1`, with “inactive”.
As to `CN(C)c1ccc(/C=C/c2sc3ccccc3[n+]2CCCCBr)cc1`, the Potency result is “inactive”.
For the compound `Cn1c(=O)c2cc(NC(=O)NCCc3cccs3)ccc2n1Cc1cccc(C(F)(F)F)c1`, the Potency entry is “inactive”.
In the case of `COc1ccc(S(=O)(=O)NC(=O)C2(C)CCN2C(=O)COc2ccc(Cl)cc2)cc1` (centres undefined), the Potency result was “inactive”.
As for `O=C(Nc1ccc2oc(-c3ccc4ccccc4c3)nc2c1)c1cccs1`, the figure is 3.55 µM (active).
Then `COc1cccc(C(=O)c2cc3ccc(O)cc3oc2=O)c1`, with “inactive”; and `COc1ccc(CCn2c3c(c(=O)[nH]c2=S)CN(C(C)C)CN3)cc1OC`, with “inactive”.
Then `COc1ccc(C(C#N)=C2C=CC(=NO)c3ccccc32)cc1`, with “inactive”.
Turning to `O=[N+]([O-])c1ccc(CN2CC(N3CC=CC3)CS2(=O)=O)cc1` (centres undefined), the Potency result was “inactive”.
Then `CN(C(=O)CSc1nncc2ccccc12)C1CCCCC1`, with “inactive”.
With `CCc1ccc(OC2(C)CCN(CCOc3ccc(C)cc3)C2)cc1` (centres undefined), the Potency entry is “inactive”.
As for `CCOC(=O)CSc1nnc(CNC(=O)c2cccs2)n1-c1ccccc1`, the figure is 10 µM (active).
Then `O=C(Nc1ccccc1)N1CCC(C(=O)N2CCN(Cc3ccccc3)CC2)CC1`, with “inactive”.
As for `Cc1ccc(S(=O)(=O)N2CC3C(=O)C[C@@H](c4ccccc4Cl)N(S(=O)(=O)c4ccc(C)cc4)C3CC2c2ccccc2)cc1` (some centres undefined), the entry is “inactive”; as for `Cc1ccnc(NC(=O)c2ccoc2C)c1`, “inactive”.
As to `NC(=O)c1ccc(Nc2ccc3nonc3c2[N+](=O)[O-])cc1`, the Potency entry is “inactive”.
As for `O=C(C[n+]1ccncc1)c1ccc2c(c1)CCCC2`, the entry is “inactive”; as for `O=C(NCc1ccc(Cl)cc1)c1cc2c(nc3sccn32)s1`, 31.6 µM (active).
Then `COC(=O)C1=CN(c2c(C)cc(C)cc2C)C(N)=C(C#N)C1c1cccc(F)c1` (centres undefined), with “inactive”; and `CN1CCN(c2ccc3c(c2)OC[C@H](Cc2ccccc2)NS3(=O)=O)CC1`, with “inactive”.
As for `Cc1c(CCO)sc[n+]1CC(=O)c1ccc2ccccc2c1`, the entry is “inactive”; as for `CC(=O)Oc1ccc(NC(=O)CCC2CCCCC2)c(C(=O)O)c1`, 22.4 µM (active).
As for `CCOC(=O)c1ccc(NC(=O)c2cc(=O)[nH]c3ccccc23)cc1`, the Potency entry is “inactive”.
As for `Cc1ccc(Nc2ccc(C(N)=O)cc2[N+](=O)[O-])cc1`, the figure is 12.6 µM (active).
`O=C(NCCCN1CCOCC1)c1cc(-c2ccccc2F)no1`: the Potency entry was “inactive”.
As for `COc1ccc2c(c1)c1ncn(Cc3ccccn3)c(=O)c1n2C`, the entry is “inactive”; as for `Cc1cc(C(F)(F)F)nn1-c1nc(-c2ccco2)cc(C(F)(F)F)n1`, 35.5 µM (active); as for `O=C(Nc1ccccc1C(F)(F)F)c1nc(S(=O)(=O)Cc2ccccc2F)ncc1Cl`, “inactive”.
Regarding `Cc1cc(C(=O)OCC(=O)N2C(C)CCCC2C)c2ccccc2n1` (centres undefined), the Potency result is “inactive”.
Then `Cc1ccc(Cc2c(-c3ccco3)nc3ccc(Cl)cn23)cc1`, with “inactive”.
Take `CCc1ccc(Oc2coc3cc(OC(=O)c4cc5ccccc5oc4=O)ccc3c2=O)cc1`: the Potency entry was “inactive”.
As for `Cn1c(-c2ccc(C(=O)c3ccccc3)s2)nc2ccccc21`, the figure is 20 µM (active).
As for `O=C(c1ccco1)N(Cc1cccs1)c1ccc(O)cc1`, the entry is “inactive”; as for `COCCN(Cc1ccco1)C(=O)Cn1ncc2c([nH]c3ccccc32)c1=O`, “inactive”; as for `CC1(C(=O)NCc2ccc3c(c2)OCO3)CCN1CCc1ccccc1` (centres undefined), “inactive”.
`CC1(C)C=Cc2c(ccc(C(=O)/C=C/c3ccccc3)c2O)O1`: the Potency entry was “inactive”.
As for `O=C(COc1ncnc2ccccc12)NC(=O)NCc1ccccc1`, the entry is “inactive”; as for `C[C@@H]1CN([C@@H](C)CO)C(=O)c2c(c3ccccc3n2C)-c2ccccc2CO[C@H]1CN(C)C(=O)C1CC1`, “inactive”.
Then `COC(=O)c1ccc2nc(-c3ccc(C)cc3)c(Cc3ccc(OC)cc3C)n2c1`, with “inactive”; and `CCOC(=O)c1ccc(COC(=O)CCc2nc(-c3ccccc3)c(-c3ccccc3)o2)cc1`, with 28.2 µM (active).
In the case of `CN(C)c1ccc(-c2nnc(-c3cccnc3)o2)cc1`, the Potency result is “inactive”.
Consider `CCOC(=O)c1cc2cc3ccccc3cc2oc1=O`, for which the Potency entry is “inactive”.
As for `Cc1ccc2c(c1)c1ncn(CCC3=CCCCC3)c(=O)c1n2C`, the entry is “inactive”; as for `COc1ccc(-c2ccnc(SCC(=O)N3CCOCC3)n2)cc1`, 15.8 µM (active).
